In PubChem BioAssay (NCI) one finds growth inhibition data, which are given here for 40 molecules.

Molecules are shown by their SMILES. The panel holds about 79,000 compounds, 15% with a hit somewhere; the sample as a whole holds those more often. Unmarked numbers belong to inactive results. Calls of active or inactive are those of the source. No stated cut-off is given here; in the data, active means growth inhibition above about 70%; inactive means the rest.

The assay is described as follows: NCI Yeast Anticancer Drug Screen. Data for the sgs1 mgt1 strain (AID 161).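 Further: 0% = growth of cultures given vehicle only.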 The conditions noted are these: S. cerevisiae sgs1 mgt1 strain, at 50.0 µM, stronger effect = higher value. Put shortly: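 Mutant yeast exposed to compound; growth scored against vehicle-only wells.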
With `Cc1cc(N=C2C=CC(=O)C=C2)ccc1O`, the growth inhibition was 30.4%. Take `CCCCOc1ccc([N+](=O)[O-])cn1`: the growth inhibition is 3.15%. The value for `CCCCCCCCCc1ccc(COCCCC)cc1` was 56.1%.

For `CC(C(=O)C(=O)Nc1ccc(Cl)cc1)C(=O)c1ccc(Cl)cc1` (stereo not given), the growth inhibition was -2.85%. With `[N-]=[N+]=Nc1ccnc2c(C(F)(F)F)cccc12` the figure was -8%; with `CCCC(=O)Oc1ccc2ccccc2c1`, 1.8%; with `COc1ccc(OC)c2c(Nc3ccc(S(=O)(=O)O)c4cc(S(=O)(=O)O)cc(S(=O)(=O)O)c34)cc(C)nc12`, 9.25%. The value for `CCOC(=O)c1ccc(NCc2cccc([N+](=O)[O-])c2)cc1` was 10.4%; that for `Cc1ccc([N+](=O)[O-])cc1Br` was -0.5%; that for `C#CCOC(=O)C(N)CS` (stereo not given) was -13.6%.

Consider `O=C(Nc1ccc(C2=NCCN2)c(O)c1)c1ccc(C(=O)Nc2ccc(C3=NCCN3)c(O)c2)cc1`, for which the growth inhibition was 23.2%. Regarding `C1CCCC(N2N=NC3C4CC(C5N=NN(C6CCCCCC6)C45)C32)CC1` (stereo not given), the growth inhibition was 7.65%. With `CC(CN(C)C)CN1c2ccccc2Sc2ccccc21` (stereo not given) the figure was -7%; with `COc1cc2c(cc1OC)C(=O)C1(CO)COC(=O)C1C2` (stereo not given), -2.15%. For the molecule `O=[N+]([O-])c1ccc(/C=N/C(/N=C/c2ccc([N+](=O)[O-])cc2)c2ccc([N+](=O)[O-])cc2)cc1`, the growth inhibition is 6.35%. Turning to `CN(C)c1cc(N(C)C)c2cc(C#N)ccc2n1`, the growth inhibition was 17.2%. With `Nc1nc(=S)c2[nH]cnc2[nH]1` the figure was -21.4%; with `Cc1c(C)c2cc(Br)ccc2[nH]c1=O`, -10.2%.

Turning to `Nc1ccccc1SC(CC(=O)c1ccccc1)c1cccc([N+](=O)[O-])c1` (stereo not given), the growth inhibition is 0.55%.

Regarding `COc1cc(/C=N\N=C(/C)c2ccc(C)cc2C)cc(OC)c1OC`, the growth inhibition was 24.8%. For `COC(=O)CCC(=O)CN1C(=O)c2ccccc2C1=O`, the growth inhibition was 4%. The value for `C[N+](C)(Cc1cccc(Cl)c1)c1nnn[n-]1` was -7.05%.

For `COc1ccc(C(=O)/C=C/c2c[nH]c3ccccc23)c(O)c1`, the growth inhibition is 26.3%. As to `COc1ccccc1/C=N/Nc1ccc([N+](=O)[O-])cc1[N+](=O)[O-]`, the growth inhibition is 3.35%. As to `O=C(OCc1ccccc1)c1ccccc1`, the growth inhibition was 10.8%. The value for `CCCCCCCCN1COC2CCc3ccccc3C21` (stereo not given) was 93.8% (active); that for `COC1OC(CO)C(O)C(NC(=O)[C@H](Cc2ccc(O)cc2)NC(=O)OCc2ccccc2)C1O` (stereo not given in full) was 3.2%.

As for `CCCCCCCCCCC/C=N\[N+](C)(C)C`, the growth inhibition was 98.7% (active).

Turning to `O=C(O)c1c2c(nc3ccccc13)CCC2`, the growth inhibition is 6.35%.

`O=c1cc(-c2ccc(O)cc2)oc2cc(O)cc(O)c12`: the growth inhibition is -8.45%.

`CC(=O)Oc1ccc(C2(c3ccc(OC(C)=O)cc3)C(=O)Nc3ccccc32)cc1`: the growth inhibition is -5.85%. The value for `OC1CCCCC2CC2C1O` (stereo not given) was 6.8%; that for `NC(=O)N1CCCC1=O` was -20.8%; that for `O=C1CC2C3CC4(OCCO4)C4C3CC2C14` (stereo not given) was 3%.

Turning to `COc1cc(NC(C)CCCN)c2nccc(C)c2c1` (stereo not given), the growth inhibition is -27.1%. With `O=C1NC(=O)C(c2ccc(C(=O)O)cc2)N1` (stereo not given) the figure was 0.05%; with `OCc1ccccc1F`, -20.6%; with `NS(=O)(=O)c1ccc(NC(=O)Nc2cccc(Cl)c2)cc1`, 15.5%.

As for `Cc1ccc(C)c(NC(=O)Oc2ccc(Cl)cc2Cc2ccccc2)c1`, the growth inhibition is 0.05%.

On to `S=c1[nH]ncn2nc3ccccc3c12`, for which the growth inhibition was -2.25%.
